Drawing on publication PMC9838217, “Structure of SALL4 zinc finger domain reveals link between AT-rich DNA binding and Okihiro syndrome”, this text covers binding signal for 30 sequences.

Changes are numbered by the printed parent chain.

Assay in all cases: HT-SELEX; high values mean tight binding
What all share (details): protein: recombinant; vector His6-GST; dsDNA, one strand shown

One test addresses T1, SALL4 ZFC4 WT (HT-SELEX) (Mus musculus, UniProt Q8BX22 870-940).
T1 sequence: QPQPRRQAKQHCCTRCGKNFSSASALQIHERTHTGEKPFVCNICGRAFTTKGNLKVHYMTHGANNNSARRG
The gist of the method:
(§1)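 Up to 6 cycles of selection were run in triplicate. In each, purified recombinant mouse SALL4 zinc finger cluster 4 (residues 870–940, 1 µg) was incubated with library DNA (1.5 µg first cycle, 200 ng later) in 100 µl of 10 mM Tris–HCl pH 7.5, 50 mM NaCl, poly(dI-dC), DTT for 10 min at room temperature, then complexes were captured on Ni2+ beads, washed and PCR-amplified; final pools were MiSeq-sequenced and scanned for 6-mers. Binding signal is each canonical k-mer's read fraction as fold change versus the initial random library.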

Test [1] deals with T2, SALL4 ZFC4 R900W (HT-SELEX) (Mus musculus, UniProt Q8BX22 870-940, R900W).
T2 sequence: T1 sequence with R31W
The essentials: as §1

In test [2] the target is T3, SALL4 ZFC4 G921D (HT-SELEX) (Mus musculus, UniProt Q8BX22 870-940, G921D).
T3 sequence: T1 sequence with G52D
The gist of the method:
as §1

In the case of CTTTGA, the figures for the binding signal (in the test with SALL4 ZFC4 WT (HT-SELEX); in test [1]; in test [2]) were 1.2 ± 0.0763 fold-change vs cycle 0, 1.36 ± 0.0716 fold-change vs cycle 0 and 1.33 ± 0.077 fold-change vs cycle 0, respectively.

Regarding GACAAC, the binding signal stood at 0.673 ± 0.0124 fold-change vs cycle 0 with SALL4 ZFC4 WT (HT-SELEX), 0.798 ± 0.0444 fold-change vs cycle 0 in test [1] and 0.89 ± 0.0263 fold-change vs cycle 0 in test [2].

As for AATTGA, the binding signal with SALL4 ZFC4 WT (HT-SELEX) amounted to 1.92 ± 0.0967 fold-change vs cycle 0; in test [1], 1.88 ± 0.0991 fold-change vs cycle 0; in test [2] it was 1.75 ± 0.142 fold-change vs cycle 0.

CTGACC: the binding signal was found to be 0.426 ± 0.0325 fold-change vs cycle 0 with SALL4 ZFC4 WT (HT-SELEX), 0.52 ± 0.0363 fold-change vs cycle 0 in test [1] and 0.621 ± 0.0521 fold-change vs cycle 0 in test [2].

For ATAGCG, the values for the binding signal (in the test with SALL4 ZFC4 WT (HT-SELEX); in test [1]; in test [2]) were 0.516 ± 0.00601 fold-change vs cycle 0, 0.55 ± 0.0156 fold-change vs cycle 0 and 0.681 ± 0.0378 fold-change vs cycle 0, respectively.

Consider AAGGAA, for which the binding signal in the test with SALL4 ZFC4 WT (HT-SELEX) was 1.46 ± 0.0939 fold-change vs cycle 0; in test [1] it was 1.66 ± 0.0995 fold-change vs cycle 0; in test [2] it was 1.49 ± 0.137 fold-change vs cycle 0.

With GCTGAC, the results for the binding signal (in the test with SALL4 ZFC4 WT (HT-SELEX); in test [1]; in test [2]) were 0.325 ± 0.00641 fold-change vs cycle 0, 0.408 ± 0.0215 fold-change vs cycle 0 and 0.526 ± 0.0825 fold-change vs cycle 0, respectively.

Consider ACCATC, for which the binding signal came out at 0.858 ± 0.0322 fold-change vs cycle 0 with SALL4 ZFC4 WT (HT-SELEX), 0.944 ± 0.0334 fold-change vs cycle 0 in test [1] and 0.994 ± 0.0236 fold-change vs cycle 0 in test [2].

For the sequence AGCGAT, the binding signal stood at 0.553 ± 0.0342 fold-change vs cycle 0 with SALL4 ZFC4 WT (HT-SELEX), 0.644 ± 0.0243 fold-change vs cycle 0 in test [1] and 0.766 ± 0.0387 fold-change vs cycle 0 in test [2].

AATAAG: the binding signal with SALL4 ZFC4 WT (HT-SELEX) was found to be 2.35 ± 0.133 fold-change vs cycle 0; in test [1], 2.15 ± 0.175 fold-change vs cycle 0; in test [2] it was 1.86 ± 0.227 fold-change vs cycle 0.

In the case of CACGGA, the binding signal in the test with SALL4 ZFC4 WT (HT-SELEX) was found to be 0.395 ± 0.0417 fold-change vs cycle 0; in test [1], 0.459 ± 0.0312 fold-change vs cycle 0; in test [2], 0.571 ± 0.0613 fold-change vs cycle 0.

Take AATTAA: the binding signal turned out to be 3.49 ± 0.279 fold-change vs cycle 0 in the test with SALL4 ZFC4 WT (HT-SELEX), 2.6 ± 0.189 fold-change vs cycle 0 in test [1] and 2.2 ± 0.282 fold-change vs cycle 0 in test [2].

As for CGGTCA, the results for the binding signal (in the test with SALL4 ZFC4 WT (HT-SELEX); in test [1]; in test [2]) were 0.331 ± 0.0331 fold-change vs cycle 0, 0.405 ± 0.0336 fold-change vs cycle 0 and 0.52 ± 0.0692 fold-change vs cycle 0, respectively.

As for ATCGGG, the values for the binding signal (with SALL4 ZFC4 WT (HT-SELEX); in test [1]; in test [2]) were 0.397 ± 0.0233 fold-change vs cycle 0, 0.457 ± 0.0142 fold-change vs cycle 0 and 0.568 ± 0.0671 fold-change vs cycle 0, respectively.

In the case of TATCAA, the figures for the binding signal (in the test with SALL4 ZFC4 WT (HT-SELEX); in test [1]; in test [2]) were 2.32 ± 0.148 fold-change vs cycle 0, 2 ± 0.128 fold-change vs cycle 0 and 1.87 ± 0.178 fold-change vs cycle 0, respectively.

Consider AGATGA, for which the binding signal is 1.49 ± 0.0331 fold-change vs cycle 0 with SALL4 ZFC4 WT (HT-SELEX), 1.6 ± 0.074 fold-change vs cycle 0 in test [1] and 1.46 ± 0.104 fold-change vs cycle 0 in test [2].

For AATTGT, the binding signal in the test with SALL4 ZFC4 WT (HT-SELEX) worked out at 1.82 ± 0.0686 fold-change vs cycle 0; in test [1] it was 1.81 ± 0.0917 fold-change vs cycle 0; in test [2], 1.66 ± 0.114 fold-change vs cycle 0.

Take CCTTGC: the values for the binding signal (in the test with SALL4 ZFC4 WT (HT-SELEX); in test [1]; in test [2]) were 0.381 ± 0.0117 fold-change vs cycle 0, 0.45 ± 0.00496 fold-change vs cycle 0 and 0.554 ± 0.0487 fold-change vs cycle 0, respectively.

Regarding CTAGGA, the binding signal with SALL4 ZFC4 WT (HT-SELEX) came out at 0.873 ± 0.029 fold-change vs cycle 0; in test [1], 0.993 ± 0.0392 fold-change vs cycle 0; in test [2], 0.975 ± 0.0202 fold-change vs cycle 0.

As for AGAGCT, the results for the binding signal (with SALL4 ZFC4 WT (HT-SELEX); in test [1]; in test [2]) were 0.658 ± 0.0205 fold-change vs cycle 0, 0.784 ± 0.026 fold-change vs cycle 0 and 0.8909 ± 0.00859 fold-change vs cycle 0, respectively.

For CCGAGA, the binding signal in the test with SALL4 ZFC4 WT (HT-SELEX) came out at 0.385 ± 0.0394 fold-change vs cycle 0; in test [1] it was 0.459 ± 0.0241 fold-change vs cycle 0; in test [2], 0.548 ± 0.059 fold-change vs cycle 0.

For AAGATA, the binding signal is 2.25 ± 0.105 fold-change vs cycle 0 in the test with SALL4 ZFC4 WT (HT-SELEX), 2.22 ± 0.148 fold-change vs cycle 0 in test [1] and 1.9 ± 0.223 fold-change vs cycle 0 in test [2].

Consider TCTTCA, for which the values for the binding signal (with SALL4 ZFC4 WT (HT-SELEX); in test [1]; in test [2]) were 1.42 ± 0.033 fold-change vs cycle 0, 1.6 ± 0.094 fold-change vs cycle 0 and 1.48 ± 0.131 fold-change vs cycle 0, respectively.

For ATCTCG, the binding signal with SALL4 ZFC4 WT (HT-SELEX) was found to be 0.777 ± 0.0506 fold-change vs cycle 0; in test [1], 0.837 ± 0.0514 fold-change vs cycle 0; in test [2], 0.933 ± 0.0422 fold-change vs cycle 0.

Take ACTAGC: the values for the binding signal (with SALL4 ZFC4 WT (HT-SELEX); in test [1]; in test [2]) were 0.648 ± 0.0227 fold-change vs cycle 0, 0.764 ± 0.0235 fold-change vs cycle 0 and 0.825 ± 0.0195 fold-change vs cycle 0, respectively.

On to GCCTTA, for which the binding signal with SALL4 ZFC4 WT (HT-SELEX) is 0.573 ± 0.0273 fold-change vs cycle 0; in test [1], 0.685 ± 0.0271 fold-change vs cycle 0; in test [2], 0.783 ± 0.0268 fold-change vs cycle 0.

CAATGC: the binding signal with SALL4 ZFC4 WT (HT-SELEX) was 0.595 ± 0.019 fold-change vs cycle 0; in test [1], 0.673 ± 0.0218 fold-change vs cycle 0; in test [2], 0.807 ± 0.0224 fold-change vs cycle 0.

As to AGTGTC, the binding signal with SALL4 ZFC4 WT (HT-SELEX) is 0.664 ± 0.023 fold-change vs cycle 0; in test [1], 0.81 ± 0.0199 fold-change vs cycle 0; in test [2], 0.9 ± 0.0262 fold-change vs cycle 0.

For GTGAAC, the binding signal with SALL4 ZFC4 WT (HT-SELEX) worked out at 0.832 ± 0.046 fold-change vs cycle 0; in test [1], 0.941 ± 0.022 fold-change vs cycle 0; in test [2], 1.01 ± 0.0456 fold-change vs cycle 0.

For the sequence ACTCTC, the binding signal turned out to be 0.904 ± 0.0319 fold-change vs cycle 0 with SALL4 ZFC4 WT (HT-SELEX), 1.05 ± 0.0292 fold-change vs cycle 0 in test [1] and 1.07 ± 0.0307 fold-change vs cycle 0 in test [2].
